Active and inactive are the calls of the source. Unless noted, the rule behind the calls is not given here.
Experiments:
[1] = compound effects on lung adenocarcinoma cell viability – A549, calcein-AM fluorescence, 48 h, basal, profiling panel (AID 1162); settings: higher = more signal; note: test concentration not given here
[2] = compound effects on differentiated 3T3-L1 adipocyte viability – cell-based, 3T3-L1 adipocytes, calcein-AM fluorescence, 48 h, basal, profiling panel (AID 1163); settings: 3T3-L1 adipocytes viability, higher = more signal; note: test concentration not given here
[3] = compound effects on hepatocellular carcinoma cell viability – HepG2, calcein-AM fluorescence, 48 h, basal, profiling panel (AID 1164); settings: higher = more signal; note: test concentration not given here
[4] = compound effects on multiple myeloma cell viability – MM1S, calcein-AM fluorescence, 48 h, basal, profiling panel (AID 1165); settings: higher = more signal;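 note: viability of MM1S multiple myeloma cells under basal unstimulated conditions; test concentration not given here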
[5] = calcein-AM signal in unstimulated myeloma cells – cell-based, calcein-AM fluorescence, 48 h, PK04 Diversity Set, profiling panel (AID 1166); settings: RPMI8226 myeloma viability, higher = more signal;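 note: cells grown under basal conditions without added stimulus; test concentration not given here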
[6] = JC-1 mitochondrial signal, unstimulated HepG2 cells – cell-based, JC-1 fluorescence, 24 h, 100 nL compound, profiling panel (AID 1167); settings: HepG2 mitochondrial potential, higher = more signal; note: test concentration not given here
[7] = JC-1 mitochondrial signal, unstimulated adipocytes – cell-based, JC-1 fluorescence, 3T3-L1 adipocytes, 24 h, 100 nL compound, profiling panel (AID 1168); settings: JC-1 mitochondrial fluorescence, higher = more signal, called active from +8 up or from −8 down; note: test concentration not given here
[8] = JC-1 mitochondrial signal, unstimulated myeloma cells – cell-based, JC-1 fluorescence, RPMI8226, 24 h, 100 nL compound, profiling panel (AID 1169); settings: JC-1 mitochondrial potential fluorescence, higher = more signal; note: test concentration not given here
[9] = JC-1 mitochondrial signal, unstimulated MM1S myeloma – cell-based, JC-1 fluorescence, 24 h, 100 nL compound, profiling panel (AID 1170); settings: MM1S mitochondrial potential, higher = more signal; note: test concentration not given here
[10] = resazurin metabolic signal in A549 cells – cell-based, resazurin fluorescence, 24 h, PK04 Diversity Set, profiling panel (AID 1171); settings: A549 viability, higher = more signal, called active from +8 up or from −8 down; note: test concentration not given here
[11] = resazurin metabolic signal in HepG2 cells – cell-based, resazurin fluorescence, 24 h, PK04 Diversity Set, profiling panel (AID 1172); settings: HepG2 viability, higher = more signal; note: test concentration not given here
[12] = budding yeast growth changes without added modifier – OD600, strain BY4716, 24 h, basal condition, primary screen (AID 1173); settings: S. cerevisiae BY4716 growth, OD600, 24 h; higher = more signal, called active from +8 up or from −8 down
[13] = viability profiling in MM1S myeloma cells – cell-based, resazurin fluorescence, basal, 24 h, PK04 Diversity Set, profiling panel (AID 1174); settings: higher = more signal, called active from +8 up or from −8 down; note: test concentration not given here
[14] = target: Dihydroorotate dehydrogenase (quinone), mitochondrial (Plasmodium falciparum (isolate 3D7)) (UniProt Q08210); experiment: inhibition of P. falciparum DHODH – biochemical, C-terminal His tag, absorbance 600 nm, primary screen (AID 1175); settings: PfDHODH enzyme, DCIP absorbance 600 nm; higher = more signal, called active from +8 up or from −8 down;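 note: recombinant parasite enzyme with a five histidine tag at its C terminus; test concentration not given here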
[15] = inhibition of PAO1 biofilm formation – strain PAO1, LB-PBS medium, absorbance 600 nm, primary screen (AID 1176); note: test concentration not given here; settings: P. aeruginosa PAO1 growth/biofilm, A600, 12 h; higher = more signal
[16] = growth modulation of vineyard yeast isolate – strain RM11-1a, OD600, basal, 24 h, primary screen (AID 1177);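 note: cultures grown under basal conditions with no added stressor; test concentration not given here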; settings: S. cerevisiae RM11-1a growth, OD600, 24 h; higher = more signal, called active from +8 up or from −8 down
[17] = growth of efflux-deficient E. coli DRC39 – strain DRC39, OD650, 24 h, E. coli filamentation inducers, primary screen (AID 1178);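 note: growth measured as culture turbidity by optical density at 650 nm; test concentration not given here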; settings: E. coli DRC39 acrAB, higher = more signal, called active from +8 up or from −8 down
[18] = growth of efflux-deficient E. coli DRC39 – strain DRC39, OD650, 48 h, E. coli filamentation inducers, primary screen (AID 1179);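 note: screen aims at cell division blockers that make cells filament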; settings: E. coli DRC39 delta-acrAB growth, higher = more signal, called active from +8 up or from −8 down
[19] = viability profiling in RPMI8226 myeloma cells – cell-based, resazurin fluorescence, basal, 24 h, PK04 Diversity Set, profiling panel (AID 1180); settings: higher = more signal;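 note: RPMI8826 multiple myeloma cell line at 5000 cells per well; test concentration not given here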
[20] = target: E3 ubiquitin-protein ligase XIAP (Homo sapiens) (UniProt P98170); experiment: small molecules binding XIAP protein – biophysical, small-molecule microarray, fluorescence 635 nm, primary screen (AID 1181); settings: higher = more signal;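 note: score merges 667 nm emission and signal to noise over triplicate slides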
Chain of E3 ubiquitin-protein ligase XIAP (Homo sapiens) (P98170 whole entry, looked up): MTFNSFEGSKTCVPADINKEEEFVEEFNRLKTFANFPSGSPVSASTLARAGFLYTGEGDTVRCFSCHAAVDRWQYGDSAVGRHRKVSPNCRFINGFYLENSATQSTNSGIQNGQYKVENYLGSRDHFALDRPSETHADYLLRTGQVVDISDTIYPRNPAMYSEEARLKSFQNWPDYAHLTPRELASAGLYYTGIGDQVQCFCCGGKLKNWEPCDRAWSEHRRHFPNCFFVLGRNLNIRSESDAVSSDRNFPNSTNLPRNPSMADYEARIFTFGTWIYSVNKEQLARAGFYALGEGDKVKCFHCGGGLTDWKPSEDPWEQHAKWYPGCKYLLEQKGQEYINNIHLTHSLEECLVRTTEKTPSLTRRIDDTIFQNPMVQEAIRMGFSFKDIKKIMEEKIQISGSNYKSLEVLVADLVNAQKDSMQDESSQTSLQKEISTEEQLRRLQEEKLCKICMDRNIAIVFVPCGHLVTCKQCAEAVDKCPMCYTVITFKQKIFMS

Chain of Dihydroorotate dehydrogenase (quinone), mitochondrial (Plasmodium falciparum (isolate 3D7)) (Q08210 whole entry, looked up): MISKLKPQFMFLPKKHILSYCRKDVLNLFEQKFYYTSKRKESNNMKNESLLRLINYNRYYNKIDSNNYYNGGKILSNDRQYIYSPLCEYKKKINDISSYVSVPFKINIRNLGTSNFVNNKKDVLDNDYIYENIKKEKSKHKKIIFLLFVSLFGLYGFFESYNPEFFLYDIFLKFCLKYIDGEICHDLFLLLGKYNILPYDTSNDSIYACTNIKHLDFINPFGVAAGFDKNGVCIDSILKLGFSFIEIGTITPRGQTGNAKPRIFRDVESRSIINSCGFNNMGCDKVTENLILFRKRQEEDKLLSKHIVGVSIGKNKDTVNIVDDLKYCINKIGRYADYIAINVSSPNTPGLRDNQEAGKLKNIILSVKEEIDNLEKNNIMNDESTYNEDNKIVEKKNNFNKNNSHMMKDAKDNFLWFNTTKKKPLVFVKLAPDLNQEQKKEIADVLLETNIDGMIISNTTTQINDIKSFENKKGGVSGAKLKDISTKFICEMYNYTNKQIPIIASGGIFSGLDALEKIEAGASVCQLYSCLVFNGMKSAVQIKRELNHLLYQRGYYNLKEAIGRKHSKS

| Structure (SMILES) | z-score [1] | z-score [2] | z-score [3] | z-score [4] | z-score [5] | z-score [6] | z-score [7] | z-score [8] | z-score [9] | z-score [10] | z-score [11] | z-score [12] | z-score [13] | composite z-score [14] | z-score [15] | z-score [16] | z-score [17] | z-score [18] | z-score [19] | composite z-score [20] |
| --- | --- | --- | --- | --- | --- | --- | --- | --- | --- | --- | --- | --- | --- | --- | --- | --- | --- | --- | --- | --- |
| COC(=O)[C@@]1(Cc2ccc(OC)cc2)[C@H]2c3cc(C(=O)N(C)C)n(Cc4nc5ccccc5[nH]4)c3C[C@H]2CN1C(=O)c1ccccc1 | -2.46 | -0.529 | -1.79 | -1.37 | -3.86 | 2.13 | -1.24 (inactive) | -0.737 | -1.49 | -0.88 (inactive) | 0.014 | 1.03 (inactive) | -1.45 (inactive) | -0.291 (inactive) | -0.0982 (inactive) | 1.11 (inactive) | -0.614 (inactive) | -1.18 (inactive) | -2.51 | 0.382 |
| CC=CC(O)C1C=CC2C(=O)N(C)C(=O)C2N1Nc1ccc([N+](=O)[O-])cc1[N+](=O)[O-] (stereo not given) | -0.481 | -0.682 | 0.275 | -1.73 | -0.485 | -0.744 | -0.453 (inactive) | 0.0263 | -0.635 | -0.574 (inactive) | -1.12 | 0.554 (inactive) | -0.831 (inactive) | 0.295 (inactive) | 0.599 (inactive) | 0.658 (inactive) | -0.476 (inactive) | -0.618 (inactive) | -0.606 | -0.247 |
| COc1ccccc1CN1C(=O)c2ccccc2[C@](Cc2ccccc2I)(C(=O)NC(C)C)[C@@H]1c1ccc(CO)cc1 | 0.312 | 0.771 | -0.185 | -1.38 | -2.99 | 1.63 | -0.0467 (inactive) | -0.507 | -1.82 | -0.306 (inactive) | 0.985 | -0.601 (inactive) | -0.577 (inactive) | -2.47 (inactive) | -0.379 (inactive) | 0.862 (inactive) | 1.05 (inactive) | 1.01 (inactive) | -0.305 | -0.253 |
| C=CCN1C(=O)[C@]2(CC=C)N=C(c3ccc(OCCCO)cc3)O[C@@H]2c2ccccc21 | -1.23 | 0.931 | -1.82 | -3.48 | -3.86 | -1.12 | 2.63 (inactive) | -1.16 | -2.38 | -1.95 (inactive) | -0.956 | -2.51 (inactive) | -3.23 (inactive) | 0.0306 (inactive) | 1.26 (inactive) | 0.506 (inactive) | 0.578 (inactive) | 0.509 (inactive) | -3.09 | 0.197 |
| COc1cc(CO)cc(I)c1O[C@H]1C=C(C(=O)NCCO)C[C@@H](N(CC2CCCCC2)C(=O)c2ccc(C(F)(F)F)cc2)[C@@H]1O | 0.608 | -0.535 | 1.42 | 0.639 | -0.189 | 0.214 | -0.0651 (inactive) | -1.09 | -0.337 | 0.126 (inactive) | 0.445 | -1.02 (inactive) | -0.327 (inactive) | 0.345 (inactive) | 0.425 (inactive) | 0.183 (inactive) | 0.342 (inactive) | 0.212 (inactive) | 0.508 | 0.0859 |
| [N-]=[N+]=NCc1ccccc1C[C@@]1(C(=O)NCCN2CCOCC2)N=C(c2ccc(OCCCO)cc2)O[C@@H]1c1ccccc1N=[N+]=[N-] | -1.6 | 1.61 | -1.05 | -1.31 | -3.68 | 0.862 | -1.38 (inactive) | -0.923 | -1.12 | -0.0172 (inactive) | -0.61 | -1.22 (inactive) | -0.37 (inactive) | 0.699 (inactive) | 0.124 (inactive) | -0.304 (inactive) | 0.647 (inactive) | -0.456 (inactive) | -0.0843 | 0.318 |
| C=C[C@H](COC(C)=O)NS(=O)(=O)c1ccc(Br)cc1 | 0.0955 | -0.569 | 1.05 | 0.661 | 0.402 | 0.549 | 0.0685 (inactive) | -0.616 | 0.651 | -0.201 (inactive) | 0.266 | -1.05 (inactive) | -0.05 (inactive) | -1.08 (inactive) | -0.18 (inactive) | 0.579 (inactive) | 0.165 (inactive) | -0.0304 (inactive) | -0.675 | -0.0627 |
| C=C(CCCC)/C(=C/C[C@@H](OC(=O)c1ccncc1)c1cccc(OCCO)c1)c1cnc2ccccc2c1 | -0.021 | 1.14 | -0.681 | -2.65 | -1.5 | 1.99 | -0.891 (inactive) | -0.497 | 0.117 | 0.586 (inactive) | 0.0976 | -1.17 (inactive) | -0.369 (inactive) | -2.5 (inactive) | 2.24 (inactive) | 0.264 (inactive) | 0.879 (inactive) | 0.357 (inactive) | 0.0765 | -0.0261 |
| Cc1ccc(S[C@]2(C(=O)NC(C)C)CC(=O)N(Cc3ccccc3C(F)(F)F)[C@@H]2c2ccc(CO)cc2I)cc1 | 0.0252 | 0.384 | -0.933 | -2.38 | -3.2 | -0.361 | -0.123 (inactive) | -0.399 | -2.48 | 1.32 (inactive) | 0.105 | -5.85 (inactive) | -1.86 (inactive) | -1.47 (inactive) | 0.27 (inactive) | -2.43 (inactive) | 0.221 (inactive) | 0.201 (inactive) | -2.09 | -0.126 |

From PubChem BioAssay
